GLP-1R inv ag: GLP-1 receptor (human) inverse agonism; 410,000 compounds, 1.6% hits; Potency, µM (doses to about 38.3 µM), hits mostly inhibitors; HEK293 GLP-1R CRE-luciferase, luminescence, 24 h; GLP-1R form is constitutively active; P43220; note: nearly all actives have a fitted effect of over 55% in size
Target sequence (P43220 whole entry, looked up): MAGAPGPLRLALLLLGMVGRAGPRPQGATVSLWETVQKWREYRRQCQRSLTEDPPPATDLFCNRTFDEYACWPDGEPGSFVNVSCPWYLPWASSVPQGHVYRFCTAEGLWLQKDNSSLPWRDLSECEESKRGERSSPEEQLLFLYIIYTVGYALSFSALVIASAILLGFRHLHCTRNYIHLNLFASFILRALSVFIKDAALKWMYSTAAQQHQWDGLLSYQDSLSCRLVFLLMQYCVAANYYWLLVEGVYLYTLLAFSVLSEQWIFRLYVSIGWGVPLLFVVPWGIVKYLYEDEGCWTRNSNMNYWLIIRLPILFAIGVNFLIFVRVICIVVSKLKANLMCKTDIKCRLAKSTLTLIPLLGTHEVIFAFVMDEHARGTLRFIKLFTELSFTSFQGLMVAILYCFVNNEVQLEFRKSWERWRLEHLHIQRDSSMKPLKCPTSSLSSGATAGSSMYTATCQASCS
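Seeding at 200 cells/uL, 12 h culture, 24 hr compound treatment, then luciferase reagent and a luminescence read; cells are HEK293 stably expressing a constitutively active GLP-1R plus cAMP-responsive luciferase.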
GLP-1R agonist: activates the human GLP-1 receptor | Potency, µM (doses to about 45.6 µM), actives largely listed as activators | HEK293 GLP-1R CRE-luciferase, luminescence, 4-6 h; cells express a hypersensitive GLP-1R form | P43220 | 380,000 compounds, 0.007% hits
HEK293 tox: cytotoxic in the GLP-1 receptor inverse agonist counter-screen; HEK293 cAMP-luciferase reporter cells, luminescence, 24 h; Potency, µM (series often up to 38.3 µM), actives largely listed as inhibitors; 410,000 compounds, 0.13% hits;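 note: loss of luciferase light is scored as toxicity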
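Luminescence readout: signal drop marks cytotoxicity. Plated cells grew 12 h at 37 °C, 5% CO2, received 23 nL compound for 24 h, then got luciferase reagent, read after 12 min at RT.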
PTHR1 ag: PTHR1 (human) receptor agonism; Potency, µM (highest dose often 115 µM), most hits filed as activators; Q03431; HEK293 GP2 PTHR1 cells, GloSensor cAMP luminescence, 1 h; 410,000 compounds, 0.075% hits; AID 743266; note: nearly all actives have a fitted effect of over 55% in size
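HEK-293-derived GP2 cells expressing PTHR1 and a GloSensor cAMP reporter, 3,000/well, plated overnight, given luciferin plus IBMX (each 0.5 mM as added) for 1 h at 37 °C, then compound for 1 h at 37 °C. Luminescence was read after 15 min at room temperature.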
A number is an active result; - = inactive; ? = inconclusive; . = not tested or not shown; [ ] = dose if it differs, or a comment. Compounds with a hit are over-represented: about 1.7% of the library has one in this group of screens. Calls come from the whole dose curve; as a rule, active = well fitted curve in the direction sought with a large enough effect; inconclusive = small, poorly fitted or top-dose-only effect, or another doubt; inactive = no such curve, though single readings can be large; an effect the other way counts as inactive or inconclusive.

SMILES	GLP-1R inv ag	GLP-1R agonist	HEK293 tox	PTHR1 ag
CN(C)CCNC(=O)C1CCN(Cc2cc3ccccc3n2Cc2ccccc2)CC1	?	.	?	-
CCc1ccccc1N(CC)C(=O)c1cc2c(s1)-c1ccccc1SC2	?	.	-	-
CCc1ccc(OCC(=O)N(Cc2ccc(C)cc2)Cc2ccco2)cc1	?	.	-	-
COc1cc(S(=O)(=O)N2CCCCCC2)c(OC)cc1Br	4.5µM	-	-	-
COCCN1CCN(c2cc(-c3ccccc3)nc3cc(-c4cccc(F)c4)nn23)CC1	7.94µM	-	-	-
O=Cc1ccccc1C=O	.	-	.	.
Cc1c(C)n(Cc2ccccc2)c2ccc(C(=O)NCCN3CCOCC3)cc12	?	-	-	-
CC(C)Oc1ccc(S(=O)(=O)N2CCCCC2)cc1NC(=O)C1=COCCO1	?	-	-	-
Cc1ccc(NC(=S)NC(=O)C2CC2)cc1Cl	10µM	-	?	-
COc1ccc(/C=C2\SC(=S)N(CCCC(=O)N3CCCCC3CCO)C2=O)cc1 (stereo not given)	10µM	-	?	-
CCOC(=O)/C(=N/Nc1ccc(Br)cc1)N1CC(C)OC(C)C1 (stereo not given)	2.51µM	-	-	-
Cc1cc(-c2nnc(SCC(=O)N3C(C)CCCC3C)o2)no1 (stereo not given)	-	-	-	-
CCn1c2ccccc2c2cc(/C=N/n3cn[nH]c3=S)ccc21	?	-	?	-
CC1=C(C(=O)OCc2ccc3c(c2)OCO3)C(c2ccccc2OCc2ccccc2)NC(=O)N1 (stereo not given)	-	-	-	-
O=C(Nc1cccc(C(F)(F)F)c1)c1cccnc1NCCc1ccccc1	3.5µM	-	?	-
COc1c(C)cc(S(=O)(=O)Nc2cccc(-c3ccc(N4CCOCC4)nn3)c2)c(C)c1C	?	.	-	-
Clc1ccc(OCCN2CCCCC2)cc1Cl	-	-	-	-
CC(C)c1ccc(NC(=O)c2cc(S(=O)(=O)NCc3ccccc3Cl)ccc2F)cc1	6.3µM	.	?	-
COCCNC(=O)C(=O)NCC(c1cccnc1)N1CCN(c2ccccc2)CC1 (stereo not given)	-	.	-	-
CCOc1ccc(CCNC(=O)c2cn(CC)c3ccc(S(=O)(=O)N4CCc5ccccc5C4)cc3c2=O)cc1OCC	-	-	-	-
CC1=Nc2cc(C(=O)NCCc3ccc(Cl)cc3)ccc2Sc2c(C)ccc(C)c21	2.82µM	-	?	-
Cc1cc(-c2ccc(C(C)C)c(S(=O)(=O)NCc3ccco3)c2)on1	?	-	-	-
Cc1cc(NCCCN2CCOCC2)n2nc(C)c(-c3ccccc3)c2n1	4.5µM	-	-	-
Cc1ccc(C)c(N2CCN(C(=O)C3CCCN(S(=O)(=O)c4ccc5c(c4)oc(=O)n5C)C3)CC2)c1 (stereo not given)	-	-	-	-
CC(CNC(=O)C1CCN(Cc2cc3ccccc3n2Cc2ccccc2)CC1)c1ccccc1 (stereo not given)	10µM	.	-	-
SMILES	GLP-1R inv ag	GLP-1R agonist	HEK293 tox	PTHR1 ag
COC(=O)c1ccccc1NC(=O)Cc1nc(-c2ccc(OC)cc2)no1	-	.	-	50µM
Cc1ccc(NC(=S)NCc2ccccc2)cc1S(=O)(=O)N1CCCCC1	11.2µM	-	-	-
CCN(CC)P(=O)(Nc1cccc(C(F)(F)F)c1)c1ccc(N(C)C)cc1NC(=O)c1ccco1 (stereo not given)	2.5µM	-	-	-
Cc1c(C(=O)N(Cc2ccc(N(C)C)cc2)CC2CCCO2)oc2ccccc12 (stereo not given)	10µM	-	-	-
CCNC(=S)N/N=C(\C)c1cc2ccccc2o1	4.5µM	-	?	-
O=C(c1cc2sccc2n1Cc1ccccc1)N1CCCc2ccccc21	10µM	-	-	-
CC(C)(C)OC(=O)N1CCC(c2c(C(=O)N3CCCCC3)cnn2-c2ccccc2Cl)CC1	-	.	-	-
CCc1ccccc1N(CC)C(=O)c1cc2c(s1)-c1ccccc1OC2	10µM	-	-	-
Cc1ccccc1Cn1cc(NC(=O)c2noc3c2CC(C(C)(C)C)CC3)cn1 (stereo not given)	-	-	-	-
CCN(c1ccc(OC)cc1)S(=O)(=O)c1ccc2[nH]c3c(c2c1)CCCCC3	?	-	-	-
CCCNC(=O)C1(C)CCCN(Cc2ccccc2Cl)C1 (stereo not given)	-	-	-	-
Cc1cc(NC2CCCCC2)nc(NCc2ccccc2)n1	10µM	-	?	-
C[C@@]12C(=O)N(c3ccc(F)cc3)C(=O)N1[C@@H]1c3ccccc3OC[C@@H]1[C@H]2c1ccccc1	10µM	-	-	-
Cc1c(Cl)ccc2sc(N3CCN(C(=O)c4ccco4)CC3)nc12	-	.	-	-
CCOc1ccc(-c2cc(C(=O)NCc3ccccc3Cl)c3ccccc3n2)cc1	-	.	-	-
CC(C)c1ccc(NC2CCCN(C(=O)CC3CCCC3)C2)cc1 (stereo not given)	6.3µM	-	-	-
COc1ccc(/C=N\NC(=O)c2ccccc2F)cc1COc1ccc(F)cc1F	?	?	?	-
CCOC(=O)C1=C(CNCc2ccccc2Cl)NC(=O)NC1c1cccc([N+](=O)[O-])c1 (stereo not given)	?	-	-	-
Cc1cccc(/C=N/Nc2ccc3ccccc3n2)c1	10µM	-	?	-
O=C(NC(c1ccc(F)cc1)c1ccc2ccccc2n1)C1CCN(Cc2ccc(Oc3ccccc3)cc2)CC1 (stereo not given)	?	-	-	?
Cc1ccc(-c2nc(CCNC(=O)C(=O)Nc3ccc(C)c(Cl)c3)cs2)cc1	-	.	-	-
CN(C)CCOC1=Cc2ccccc2Sc2ccc(Cl)cc21	.	-	.	.
CCN(CC)CC(O)Cn1c(C)c(-c2ccccc2)c2cc([N+](=O)[O-])ccc21 (stereo not given)	4.47µM	-	?	-
CN(CC(=O)NCc1ccccc1)CC(=O)Nc1ccc(Cl)c(C(F)(F)F)c1	?	-	-	-
Oc1ccccc1N1CCN(c2ncnc3scc(-c4ccc(F)cc4)c23)CC1	?	-	-	-
SMILES	GLP-1R inv ag	GLP-1R agonist	HEK293 tox	PTHR1 ag
CC(C)C(c1nnnn1Cc1ccccc1)N1CCN(Cc2ccc3c(c2)OCO3)CC1 (stereo not given)	8.9µM	-	-	-
O=C(NCCN1CCN(c2ccccc2)CC1)Nc1cccc(Cl)c1	2.5µM	-	-	-
CN(C)c1ccc(/C=C2/C[N+](C)(C)C/C(=C/c3ccc(N(C)C)cc3)C2=O)cc1	-	-	8.91µM	-
CCOC(=O)c1c(NC(=O)CNC2CCCCC2)sc(C)c1C	4µM	-	-	-
O=C(NCCCc1nc2ccccc2n1Cc1ccccc1F)c1ccco1	-	.	-	-
CCCn1cnc2c(SCc3ccccc3)nc(N)nc21	-	?	-	-
CC1CN(c2nc3ccccc3nc2SCC(=O)Nc2cccc(C(F)(F)F)c2)CC(C)O1 (stereo not given)	11.2µM	-	?	-
Cc1cccc(-c2cccc(NC(=O)C3CCCN(C(=O)c4cccnc4)C3)c2)c1 (stereo not given)	?	-	-	-
CCOC(=O)c1[nH]c(C)c(CCC(=O)Nc2cc(Cl)c(OC)cc2OC)c1C	-	.	-	-
COc1ccc(CCC(=O)N2CCc3c([nH]c4ccccc34)C2c2ccc(F)cc2)cc1 (stereo not given)	10µM	.	-	-
CCC(C)c1ccc(O)c(NC(=S)NC(=O)c2cccs2)c1 (stereo not given)	8.91µM	-	-	-

Screening results: PubChem, National Center for Advancing Translational Sciences (NCATS)
